Laboratory results as given in PubChem BioAssay (NCATS).
Results filed as inconclusive are left out. The source made the active and inactive calls. Unless noted, calls come from the whole dose curve; as a rule, active = well fitted inhibition curve with a large enough effect; inconclusive = small, poorly fitted or top-dose-only effect; inactive = flat fitted curve, though single readings scatter.

assay: qHTS drug screen for cell cycle checkpoint inhibitors in PARPi-resistant BRCA-mutant ovarian cancer cell lines. (AID 1963452; calls by dose curve); settings: PEO1/OlaR viability, CellTiter-Glo luminescence, 96 h; stronger effect = lower value
Method in brief: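 PEO1, PEO4 and PEO1/OlaR ovarian cancer cells, 600 per well, exposed 96 h at 37C to a dilution series. Viability read by CellTiter-Glo luminescence, normalized to DMSO and empty wells; activity summarized as Z-AUC.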

| Compound | Z-AUC |
| --- | --- |
| C/C=C/C(=O)N(CC)c1ccccc1C | 0.904 (inactive) |
| Cc1ccsc1C(=CCCN1CCC[C@@H](C(=O)O)C1)c1sccc1C | -0.0792 (inactive) |
| O=C(O)/C=C/c1ccc(Cn2ccnc2)cc1 | 1.62 (inactive) |
| CCCCCOC(=O)Nc1nc(=O)n([C@@H]2O[C@H](C)[C@@H](O)[C@H]2O)cc1F | -0.294 (inactive) |
| CCOC(=O)[C@H](CCc1ccccc1)N[C@@H](C)C(=O)N1CCC[C@H]1C(=O)O | 0.643 (inactive) |
| CN(C(=O)c1c(O)c2ccccc2n(C)c1=O)c1ccccc1 | 0.957 (inactive) |
| O=c1[nH]c(=O)n([C@H]2C[C@H](O)[C@@H](CO)O2)cc1I | 1.59 (inactive) |
| OC[C@@H](O)[C@@H](O)[C@H](O)[C@H](O)CO | -0.605 (inactive) |
| COc1ccc(-c2cc(=O)c3c(O)cc(O[C@@H]4O[C@H](CO[C@@H]5O[C@@H](C)[C@H](O)[C@@H](O)[C@H]5O)[C@@H](O)[C@H](O)[C@H]4O)cc3o2)cc1O | 1.88 (inactive) |
| OCCN1C[C@H](O)[C@@H](O)[C@H](O)[C@H]1CO | 0.928 (inactive) |
| Cc1onc(-c2ccccc2)c1-c1ccc(S(N)(=O)=O)cc1 | -1 (inactive) |

same assay, conditions: PEO1/OlaR viability, CellTiter-Glo luminescence, 96 h; measured here: PEO1 parental Z-AUC; stronger effect = lower value

| Compound | Z-AUC |
| --- | --- |
| C/C=C/C(=O)N(CC)c1ccccc1C | 0.852 |
| Cc1ccsc1C(=CCCN1CCC[C@@H](C(=O)O)C1)c1sccc1C | 0.789 |
| O=C(O)/C=C/c1ccc(Cn2ccnc2)cc1 | 1.73 |
| CCCCCOC(=O)Nc1nc(=O)n([C@@H]2O[C@H](C)[C@@H](O)[C@H]2O)cc1F | -0.525 |
| CCOC(=O)[C@H](CCc1ccccc1)N[C@@H](C)C(=O)N1CCC[C@H]1C(=O)O | 0.764 |
| CN(C(=O)c1c(O)c2ccccc2n(C)c1=O)c1ccccc1 | 0.533 |
| O=c1[nH]c(=O)n([C@H]2C[C@H](O)[C@@H](CO)O2)cc1I | 0.705 |
| OC[C@@H](O)[C@@H](O)[C@H](O)[C@H](O)CO | -0.476 |
| COc1ccc(-c2cc(=O)c3c(O)cc(O[C@@H]4O[C@H](CO[C@@H]5O[C@@H](C)[C@H](O)[C@@H](O)[C@H]5O)[C@@H](O)[C@H](O)[C@H]4O)cc3o2)cc1O | 1.52 |
| OCCN1C[C@H](O)[C@@H](O)[C@H](O)[C@H]1CO | 0.927 |
| Cc1onc(-c2ccccc2)c1-c1ccc(S(N)(=O)=O)cc1 | -0.334 |

same assay, conditions: PEO1/OlaR viability, CellTiter-Glo luminescence, 96 h; measured here: PEO4 Z-AUC; stronger effect = lower value

| Compound | Z-AUC |
| --- | --- |
| C/C=C/C(=O)N(CC)c1ccccc1C | 0.821 |
| Cc1ccsc1C(=CCCN1CCC[C@@H](C(=O)O)C1)c1sccc1C | 0.901 |
| O=C(O)/C=C/c1ccc(Cn2ccnc2)cc1 | 2.28 |
| CCCCCOC(=O)Nc1nc(=O)n([C@@H]2O[C@H](C)[C@@H](O)[C@H]2O)cc1F | -0.448 |
| CCOC(=O)[C@H](CCc1ccccc1)N[C@@H](C)C(=O)N1CCC[C@H]1C(=O)O | 0.867 |
| CN(C(=O)c1c(O)c2ccccc2n(C)c1=O)c1ccccc1 | 0.496 |
| O=c1[nH]c(=O)n([C@H]2C[C@H](O)[C@@H](CO)O2)cc1I | 0.916 |
| OC[C@@H](O)[C@@H](O)[C@H](O)[C@H](O)CO | -0.786 |
| COc1ccc(-c2cc(=O)c3c(O)cc(O[C@@H]4O[C@H](CO[C@@H]5O[C@@H](C)[C@H](O)[C@@H](O)[C@H]5O)[C@@H](O)[C@H](O)[C@H]4O)cc3o2)cc1O | 0.98 |
| OCCN1C[C@H](O)[C@@H](O)[C@H](O)[C@H]1CO | 1.11 |
| Cc1onc(-c2ccccc2)c1-c1ccc(S(N)(=O)=O)cc1 | 0.0747 |

assay: qHTS profiling for inhibitors of Plasmodium falciparum proliferation (AID 504749);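 note: 0% = DMSO vehicle and full inhibition = artemisinin control; nearly all actives have a fitted effect of over 60% in size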; settings: P. falciparum in erythrocytes, SYBR Green DNA, 72 h; at 12.8 µM (top of the series); parasite line A
Method in brief: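 Infected RBCs, 0.3% parasitemia/2.5% Hct final; cpd 72 h, 37 C, 5% CO2; lysis buffer with saponin/triton/SYBR Green I, o/n RT dark; FI 485/535; norm. to artemisinin (0.29 uM) and DMSO.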

| Compound | activity, negative = inhibition |
| --- | --- |
| O=C(O)COC(=O)Cc1ccccc1Nc1c(Cl)cccc1Cl | -3.73% (inactive) |
| COc1ccc2cc(CCC(C)=O)ccc2c1 | 8.55% (inactive) |
| COc1ccc(NS(=O)(=O)c2ccc(N)cc2)nn1 | 2.8% (inactive) |

same assay, conditions: P. falciparum in erythrocytes, SYBR Green DNA, 72 h; at 12.8 µM (top of the series); parasite line B

| Compound | activity, negative = inhibition |
| --- | --- |
| O=C(O)COC(=O)Cc1ccccc1Nc1c(Cl)cccc1Cl | 2.28% (inactive) |
| COc1ccc2cc(CCC(C)=O)ccc2c1 | 1.23% (inactive) |
| COc1ccc(NS(=O)(=O)c2ccc(N)cc2)nn1 | 13.5% (inactive) |

same assay, conditions: P. falciparum in erythrocytes, SYBR Green DNA, 72 h; at 28.7 µM (top of the series); parasite line A

| Compound | activity, negative = inhibition |
| --- | --- |
| Cc1cccc(C)c1NC(=O)CC12CCCN1CCC2 | 2.82% (inactive) |
| Cc1ccsc1C(=CCCN1CCC[C@@H](C(=O)O)C1)c1sccc1C | 0.673% (inactive) |
| COC(=O)c1ccc(O)cc1 | 3.79% (inactive) |
| COc1ccc(O)cc1 | -6.25% (inactive) |
| c1ccc2[nH]ccc2c1 | 15.1% (inactive) |
| CCN1CC(CCN2CCOCC2)C(c2ccccc2)(c2ccccc2)C1=O (stereo not drawn) | 10.7% (inactive) |
| CCOC(=O)[C@H](CCc1ccccc1)N[C@@H](C)C(=O)N1CCC[C@H]1C(=O)O | 7.69% (inactive) |
| CCN(CC)C(=O)c1cccc(C)c1 | 7.82% (inactive) |
| FC(F)(F)C(Cl)Br (stereo not drawn) | 6.28% (inactive) |
| CN(C(=O)c1c(O)c2ccccc2n(C)c1=O)c1ccccc1 | 16.3% (inactive) |
| CC(=O)OCC(COC(C)=O)OC(C)=O | 4.58% (inactive) |
| CC(CN(C)C)C(C)(O)Cc1ccc(Cl)cc1 (stereo not drawn) | 6.13% (inactive) |
| OC[C@@H](O)[C@@H](O)[C@H](O)[C@H](O)CO | 7.85% (inactive) |
| O=C(CCBr)N1CCN(C(=O)CCBr)CC1 | 10% (inactive) |
| CC(=O)Nc1ccc(C(=O)O)cc1 | 7.84% (inactive) |
| C=CCNC(N)=S | 5.67% (inactive) |
| O[C@@H]1CO[C@H]2[C@@H]1OC[C@@H]2O | 8.49% (inactive) |
| CC(C)c1cc2c(cc1S(=O)(=O)O)[C@@]1(C)CCC[C@@](C)(C(=O)O)[C@@H]1CC2 | 12.2% (inactive) |
| Cc1onc(-c2ccccc2)c1-c1ccc(S(N)(=O)=O)cc1 | -24.3% (inactive) |
| CC(C)CCCC(C)CCCC(C)CCCCC(C)CCCC(C)CCCC(C)C (stereo not drawn) | -0.284% (inactive) |
| CCCCCCCC(=O)OCC(O)CO (stereo not drawn) | 0.997% (inactive) |
| CCCNC(C)(C)COC(=O)c1ccccc1 | -2.07% (inactive) |
| Cc1cccc(Nc2ccccc2C(=O)O)c1C | -4.38% (inactive) |
| CN1CCCN=C1COC(=O)C(O)(c1ccccc1)C1CCCCC1 (stereo not drawn) | 2.78% (inactive) |
